Test results published in PubChem BioAssay (EPA / NIEHS).
Inconclusive results are not listed. Calls of active or inactive are those of the source. Rule for the calls: active = hit-call score of the fitted dose curve at least 0.9, where 1 is the maximum; inconclusive = response in the unintended direction; inactive = score below 0.9.

Key:
[1] = biological target: Cellular tumor antigen p53 (Homo sapiens) (UniProt P04637); test: TOX21_p53_BLA_p2_ratio: Tox21 HCT-116 p53 Agonism Beta-lactamase Assay, Ratio, Phase 2 (AID 2283592)
Cellular tumor antigen p53 (Homo sapiens), sequence (P04637 whole entry, looked up): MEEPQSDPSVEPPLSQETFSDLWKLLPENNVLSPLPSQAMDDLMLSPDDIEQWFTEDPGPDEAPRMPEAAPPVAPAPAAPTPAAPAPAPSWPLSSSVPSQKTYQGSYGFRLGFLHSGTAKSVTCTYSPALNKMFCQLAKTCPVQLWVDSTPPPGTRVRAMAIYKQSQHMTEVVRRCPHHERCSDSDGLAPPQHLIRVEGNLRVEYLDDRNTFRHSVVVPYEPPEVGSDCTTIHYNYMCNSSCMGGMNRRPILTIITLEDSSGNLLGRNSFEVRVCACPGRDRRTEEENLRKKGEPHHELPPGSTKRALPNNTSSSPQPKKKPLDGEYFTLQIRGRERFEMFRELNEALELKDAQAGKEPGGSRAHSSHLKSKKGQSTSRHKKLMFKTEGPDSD
Procedure, shortened: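 In this cell-based reporter format, HCT116 cells were dosed with chemicals delivered from DMSO by 217-fold dilution and incubated 16 h at 37C. Emission at 460 and 530 nm after 2 h CCF4-AM loading provided the ratio, fitted upward versus DMSO.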

[2] = TOX21_p53_BLA_p3_viability: Viability Assessment in the Tox21 HCT-116 p53 Agonism Beta-lactamase Assay, Phase 3 (AID 2283593);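 note: cells exposed to compound for 16 h before reading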
Procedure, shortened: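 HCT116 cells, 4000/well, dosed 5 h after plating by pin transfer (217-fold dilution from DMSO stock) and incubated 16 h at 37C, 5% CO2. Viability read as ATP luminescence with CellTiter-Glo after 30 min at room temperature.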

[3] = biological target: Cellular tumor antigen p53 (Homo sapiens) (UniProt P04637); test: TOX21_p53_BLA_p3_ratio: Tox21 HCT-116 p53 Agonism Beta-lactamase Assay, Ratio, Phase 3 (AID 2283596)
Procedure, shortened: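 HCT116 p53-bla cells (4000/well) given compound in DMSO (217-fold dilution) after 5 h, incubated 16 h at 37C. CCF4-AM substrate 2 h at room temperature; 460/530 nm emission ratio, gain fitted against DMSO.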

[4] = TOX21_p53_BLA_p4_viability: Viability Assessment in the Tox21 HCT-116 p53 Agonism Beta-lactamase Assay, Phase 4 (AID 2283597);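 note: hits lower the luminescence signal meaning cytotoxicity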
Procedure, shortened: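 We seeded HCT116 p53 reporter cells at 4000/well and waited 5 h. We then added compounds in DMSO at a 217-fold dilution and incubated for 16 h. Viability was read as CellTiter-Glo luminescence after 30 min at RT.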

[5] = biological target: Cellular tumor antigen p53 (Homo sapiens) (UniProt P04637); test: TOX21_p53_BLA_p5_ratio: Tox21 HCT-116 p53 Agonism Beta-lactamase Assay, Ratio, Phase 5 (AID 2283599)
Procedure, shortened: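 HCT-116 p53-bla cells (4000/well) plated 5 h, dosed with compound (217-fold DMSO dilution) for 16 h at 37 C; CCF4-AM substrate 2 h at room temperature. Activity is the 460/530 nm emission ratio (405 nm excitation), fitted in gain-of-signal direction versus DMSO.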

[6] = biological target: Cellular tumor antigen p53 (Homo sapiens) (UniProt P04637); test: TOX21_p53_BLA_p4_ratio: Tox21 HCT-116 p53 Agonism Beta-lactamase Assay, Ratio, Phase 4 (AID 2283601)
Procedure, shortened: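 HCT-116 p53 beta-lactamase reporter cells (4000/well) preincubated 5 h, then compound (217-fold dilution of DMSO stock) for 16 h at 37C. CCF4-AM substrate added 2 h at room temperature; 460/530 nm emission ratio fitted upward versus DMSO.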

Measured: outcome

CC(C)=C1CC[C@@H](C)CC1=O
inactive: all assays above

CC1C(=O)CC2C3(C)CCC2(C(C)C(=O)O)C(=O)C13 (configuration not stated)
inactive: all assays above
